Source: PubChem BioAssay (EPA / NIEHS)
Active and inactive are the calls of the source. How the source made its calls: active means hit-call score of the fitted dose curve at least 0.9, where 1 is the maximum; inactive means score below 0.9.

Tests used:
Conditions in all cases: mRNA level, 48 h; actives raise or lower the signal
[1] = read-out: Glutathione S-Transferase (GSTA2), GSTA2 (gene 2939); test: LTEA_HepaRG_GSTA2: Life Technologies and Expression Analysis (LTEA) Assay for Glutathione S-Transferase (GSTA2) using HepaRG (AID 2283497)
How it was run: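 Differentiated human HepaRG cells were exposed in duplicate for 48 h in serum-free induction medium, 8 points from 100 uM top in half-log steps, 0.5% DMSO. GSTA2 mRNA was measured by TaqMan qRT-PCR, normalized to ACTB, GAPDH and POLR2A; bidirectional fit versus DMSO.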

[2] = read-out: Glutamate-cysteine ligase catalytic (GCLC), GCLC (gene 2729); test: LTEA_HepaRG_GCLC: Life Technologies and Expression Analysis (LTEA) Assay for Glutamate-cysteine ligase catalytic (GCLC) using HepaRG (AID 2283498)
How it was run: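 Differentiated HepaRG cells exposed 48 h in serum-free induction medium, eight-point half-log series topping at 100 uM in 0.5% DMSO, duplicates. GCLC mRNA by qRT-PCR normalized to ACTB, GAPDH and POLR2A, fitted bidirectionally versus DMSO.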

[3] = read-out: growth arrest and DNA damage 45 (GADD45G), GADD45G (gene 10912); test: LTEA_HepaRG_GADD45G: Life Technologies and Expression Analysis (LTEA) Assay for growth arrest and DNA damage 45 (GADD45G) using HepaRG (AID 2283499)
How it was run: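 Differentiated human HepaRG cells, 48 h post-plating, exposed 48 h in serum-free induction medium to 8 half-log concentrations (top 100 uM, 0.5% DMSO) in duplicate. GADD45G mRNA measured by Fluidigm TaqMan qRT-PCR, normalized to ACTB, GAPDH, POLR2A; bidirectional fit versus DMSO.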

[4] = read-out: Glutamate-cysteine ligase regulatory (GCLM), GCLM (gene 2730); test: LTEA_HepaRG_GCLM: Life Technologies and Expression Analysis (LTEA) Assay for Glutamate-cysteine ligase regulatory (GCLM) using HepaRG (AID 2283500)
How it was run: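 Differentiated HepaRG cells exposed 48 h in serum-free induction medium to eight half-log concentrations up to 100 uM (0.5% DMSO). GCLM mRNA by TaqMan qRT-PCR, normalized to ACTB, GAPDH and POLR2A; bidirectional fit versus DMSO.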

[5] = read-out: Glutathione S-transferase M3 (GSTM3), GSTM3 (gene 2947); test: LTEA_HepaRG_GSTM3: Life Technologies and Expression Analysis (LTEA) Assay for Glutathione S-transferase M3 (GSTM3) using HepaRG (AID 2283501)
How it was run: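 Differentiated human HepaRG cells were exposed in duplicate for 48 h in serum-free induction medium, 8 points from 100 uM top in half-log steps, 0.5% DMSO. GSTM3 mRNA was measured by TaqMan qRT-PCR, normalized to ACTB, GAPDH and POLR2A; bidirectional fit versus DMSO.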

[6] = read-out: Heat shock 70 kDa protein 1 (HSPA1A), gene 3303; test: LTEA_HepaRG_HSPA1A: Life Technologies and Expression Analysis (LTEA) Assay for Heat shock 70 kDa protein 1 (HSPA1A) using HepaRG (AID 2283502)
How it was run: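 Human HepaRG cells in serum-free induction medium were exposed in duplicate for 48 h to 8 half-log concentrations, highest 100 uM, in 0.5% DMSO. HSPA1A mRNA read by TaqMan qRT-PCR, normalized to ACTB, GAPDH, POLR2A, fitted bidirectionally against DMSO.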

[7] = read-out: Hypoxia-inducible factor 1-alpha (Homo sapiens) (UniProt Q16665); test: LTEA_HepaRG_HIF1A: Life Technologies and Expression Analysis (LTEA) Assay for Hypoxia-inducible factor 1 (HIF1A) Trancription factor using HepaRG (AID 2283503)
How it was run: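 Differentiated HepaRG cells in serum-free induction medium exposed 48 h, in duplicate, to 8-point half-log series from 100 uM in 0.5% DMSO. HIF1A mRNA measured by TaqMan qRT-PCR, normalized to ACTB/GAPDH/POLR2A, fitted bidirectionally versus DMSO.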

[8] = read-out: 3-Hydroxy-3-Methylglutaryl-CoA Synthase 2 (HMGCS2), HMGCS2 (gene 3158); test: LTEA_HepaRG_HMGCS2: Life Technologies and Expression Analysis (LTEA) Assay for 3-Hydroxy-3-Methylglutaryl-CoA Synthase 2 (HMGCS2) using HepaRG (AID 2283504)
How it was run: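 Human HepaRG cells in serum-free induction medium were exposed in duplicate for 48 h to 8-point half-log series from 100 uM top in 0.5% DMSO. HMGCS2 mRNA measured by TaqMan qRT-PCR, normalised to ACTB, GAPDH, POLR2A; bidirectional fit versus DMSO.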

HGF (gene 3082) = test: LTEA_HepaRG_HGF: Life Technologies and Expression Analysis (LTEA) Assay for Hepatocyte Growth Facto (HGF) using HepaRG (AID 2283505)
How it was run: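 Differentiated HepaRG cells in serum-free induction medium exposed 48 h in duplicate, 8 half-log concentrations from 100 uM in 0.5% DMSO. HGF mRNA by qRT-PCR, normalised to ACTB, GAPDH, POLR2A; bidirectional fitting.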

[9] = read-out: Insulin Like Growth Factor 1 (IGF1), IGF1 (gene 3479); test: LTEA_HepaRG_IGF1: Life Technologies and Expression Analysis (LTEA) Assay for Insulin Like Growth Factor 1 (IGF1) using HepaRG (AID 2283506)
How it was run: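 Differentiated HepaRG cells in serum-free induction medium, exposed 48 h in duplicate to 8 half-log concentrations up to 100 uM in 0.5% DMSO. IGF1 mRNA by Fluidigm qRT-PCR, normalised to ACTB, GAPDH and POLR2A.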

Measured: AC50

Chain of Hypoxia-inducible factor 1-alpha (Homo sapiens) (Q16665 whole entry, looked up): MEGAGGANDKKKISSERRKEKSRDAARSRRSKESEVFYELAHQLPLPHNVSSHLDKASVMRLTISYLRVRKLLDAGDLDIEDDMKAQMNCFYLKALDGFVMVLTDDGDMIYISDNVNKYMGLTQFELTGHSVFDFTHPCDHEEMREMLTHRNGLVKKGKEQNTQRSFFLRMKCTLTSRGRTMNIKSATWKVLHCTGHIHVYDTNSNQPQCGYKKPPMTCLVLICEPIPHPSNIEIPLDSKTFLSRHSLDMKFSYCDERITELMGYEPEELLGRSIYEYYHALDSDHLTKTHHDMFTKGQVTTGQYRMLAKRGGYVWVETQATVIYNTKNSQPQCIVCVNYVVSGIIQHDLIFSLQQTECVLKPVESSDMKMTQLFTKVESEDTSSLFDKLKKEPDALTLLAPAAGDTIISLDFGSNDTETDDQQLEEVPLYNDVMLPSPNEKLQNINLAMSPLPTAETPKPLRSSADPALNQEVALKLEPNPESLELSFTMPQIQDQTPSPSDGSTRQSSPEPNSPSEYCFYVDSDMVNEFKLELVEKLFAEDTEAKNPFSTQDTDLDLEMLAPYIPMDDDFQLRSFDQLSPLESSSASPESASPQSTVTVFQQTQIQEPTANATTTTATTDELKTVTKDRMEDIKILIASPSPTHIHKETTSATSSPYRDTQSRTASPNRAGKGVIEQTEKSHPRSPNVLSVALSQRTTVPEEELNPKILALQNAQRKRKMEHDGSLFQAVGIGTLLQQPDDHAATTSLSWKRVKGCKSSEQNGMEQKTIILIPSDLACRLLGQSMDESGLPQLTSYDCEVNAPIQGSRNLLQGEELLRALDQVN

CCOCCOC(C)=O
inactive: all assays above

CN(C)CCO
not listed: [8]
inactive: all other assays above

COc1ccc(O)c(C(C)(C)C)c1
inactive: all assays above

CCNc1nc(NC(C)C)nc(SC)n1
active: [3] 63.9 µM | [8] 50 µM | [9] 33.2 µM
inactive: all other assays above

ClC1=C(Cl)[C@]2(Cl)[C@@H]3[C@@H](Cl)[C@H]4O[C@H]4[C@@H]3C1(Cl)C2(Cl)Cl
active: [1] 82.5 µM | [9] 5.01 µM
not listed: [8]
inactive: all other assays above

Cc1cc2c3c(c1)C(c1ccccc1)=N[C@@H](NC(=O)c1ccncc1)C(=O)N3CC2
active: [6] 50 µM | [8] 71.2 µM | [9] 39.3 µM
inactive: all other assays above

Oc1c(Cl)c(Cl)c(Cl)c(Cl)c1Cl
active: [1] 3.87 µM | [2] 1.97 µM | [3] 12.6 µM | [4] 2.1 µM | [5] 4.88 µM | [6] 6.34 µM | [7] 5.16 µM | [8] 4.84 µM | [9] 6.52 µM
inactive: HGF (gene 3082)

NS(=O)(=O)C(F)(F)C(F)(F)C(F)(F)C(F)(F)C(F)(F)C(F)(F)C(F)(F)C(F)(F)F
active: [1] 13 µM | [2] 5.02 µM | [3] 50 µM | [4] 0.993 µM | [6] 75.5 µM | [7] 11.4 µM | [8] 12.8 µM | HGF (gene 3082) 12.9 µM | [9] 22.3 µM
inactive: [5]

CCCN(CCC)N=O
not listed: [8]
inactive: all other assays above

CC(C)C(=O)OCC(C)(C)C(OC(=O)C(C)C)C(C)C (stereo not drawn)
inactive: all assays above

O=C(O)C(F)(F)C(F)(F)C(F)(F)C(F)(F)C(F)(F)F
active: [8] 2.41 µM
inactive: all other assays above

CN(C)c1nc(=O)n(C2CCCCC2)c(=O)n1C
inactive: all assays above

Cc1ccccc1CO[C@@H]1C[C@@]2(C(C)C)CC[C@]1(C)O2
active: [6] 50 µM
not listed: [8]
inactive: all other assays above

O=C(NC(=O)c1cc(F)c(F)cc1Cl)Nc1cc(F)ccc1N1CCC(C(=O)O)CC1
active: [8] 20.3 µM
inactive: all other assays above

Clc1ccc(Cl)cc1
inactive: all assays above

CC(c1ccc(O)cc1)(c1ccc(O)cc1)c1ccc(O)cc1
active: [1] 37.3 µM | [2] 73.4 µM | [3] 75.1 µM | HGF (gene 3082) 25.1 µM | [9] 92 µM
inactive: [4] | [5] | [6] | [7]

CCCCCCCCCC[N+](C)(C)CCCCCCCCCC
active: [1] 74.5 µM | [2] 83.7 µM | [3] 83.7 µM | [7] 82.7 µM | HGF (gene 3082) 50 µM | [9] 67.7 µM
inactive: [4] | [5] | [6]

O=C(O)C(F)(F)C(F)(F)C(F)(F)C(F)(F)C(F)(F)C(F)(F)C(F)(F)C(F)(F)C(F)(F)F
inactive: [4] | [6] | [7]
active: [1] 35.5 µM | [2] 85.4 µM | [3] 19.4 µM | [5] 74.8 µM | HGF (gene 3082) 89.8 µM | [9] 31.2 µM

C[C@]12CCC(=O)C=C1CC[C@@H]1[C@@H]2CC[C@@]2(C)[C@H]1CC[C@]2(C)O
active: [8] 69 µM | [9] 11.3 µM
inactive: all other assays above
